{"source": "the OligoGym collection", "data": [{"target": "TAAR8", "assay": "pooled miR-30 sensor sort-seq; sequence = guide strand", "conditions": "shRNA", "values": [{"sequence": "TAATAAGCACTCCAACAGCAAA", "sensor-assay potency score (higher = more potent)": -1.57}, {"sequence": "TCAATTAATATATCAACTGTAT", "sensor-assay potency score (higher = more potent)": -0.769}, {"sequence": "TTATAGCTTGTTGTTTAGCTAT", "sensor-assay potency score (higher = more potent)": -0.98}, {"sequence": "AAATCTATCAACACCCAGCCTT", "sensor-assay potency score (higher = more potent)": -0.587}, {"sequence": "TATAGCTTGTTGTTTAGCTATA", "sensor-assay potency score (higher = more potent)": -1.63}, {"sequence": "TCAGTAACCACAATGTACCTGT", "sensor-assay potency score (higher = more potent)": 0.327}, {"sequence": "TAGCCTTTAAAACATCTCCACT", "sensor-assay potency score (higher = more potent)": -0.818}]}, {"target": "TAC4", "assay": "pooled miR-30 sensor sort-seq; sequence = guide strand", "conditions": "shRNA", "values": [{"sequence": "TTCCTCTCCACCATCACCTGCC", "sensor-assay potency score (higher = more potent)": 0.531}, {"sequence": "TCATCCTCTCTGCCTTCTGTGA", "sensor-assay potency score (higher = more potent)": -1.57}, {"sequence": "TTCTGTGAACAGGCTTCTCTTG", "sensor-assay potency score (higher = more potent)": -0.693}, {"sequence": "TATGCTTTTTTTCTCCTTGGCT", "sensor-assay potency score (higher = more potent)": -0.257}, {"sequence": "TTTTTTTCTCCTTGGCTGGATC", "sensor-assay potency score (higher = more potent)": -1.14}, {"sequence": "TGCTTTTTTTCTCCTTGGCTGG", "sensor-assay potency score (higher = more potent)": -1.36}, {"sequence": "TGCTTCAGTGCTGAGTGTCTGT", "sensor-assay potency score (higher = more potent)": -0.405}, {"sequence": "TGAACAGGCTTCTCTTGCCCAG", "sensor-assay potency score (higher = more potent)": -1.26}, {"sequence": "TGCAGCTGGAGCTGAATGCTGG", "sensor-assay potency score (higher = more potent)": -1.1}, {"sequence": "TCTGTGAACAGGCTTCTCTTGC", "sensor-assay potency score (higher = more potent)": -0.505}, {"sequence": "TCTCTGCCTTTTTTTCTCCTTG", "sensor-assay potency score (higher = more potent)": -0.948}, {"sequence": "TCTGCCTTCTGTGAACAGGCTT", "sensor-assay potency score (higher = more potent)": -0.554}]}, {"target": "TACR1", "assay": "pooled miR-30 sensor sort-seq; sequence = guide strand", "conditions": "shRNA", "values": [{"sequence": "TGACTTTGTACACACTGCCCTG", "sensor-assay potency score (higher = more potent)": -1.2}, {"sequence": "TTGAGTAGTAGCCCTGGGGGAA", "sensor-assay potency score (higher = more potent)": -0.65}, {"sequence": "TCGATCATGCACACGACTCTGC", "sensor-assay potency score (higher = more potent)": 0.106}, {"sequence": "TGGTCTTGGAGTCACTTCGTGA", "sensor-assay potency score (higher = more potent)": -1.54}, {"sequence": "TAGTTCGTCACTGTCCTCATTC", "sensor-assay potency score (higher = more potent)": -0.77}, {"sequence": "TTTCTCATAAATCTTGTTCGGA", "sensor-assay potency score (higher = more potent)": 0.392}, {"sequence": "TAGAACAGGCCGTAGTACCATT", "sensor-assay potency score (higher = more potent)": -1.05}, {"sequence": "TAGATCAGCACAGTCACACAGA", "sensor-assay potency score (higher = more potent)": -0.182}, {"sequence": "TCGTTGTGGACAGCATAGGTGA", "sensor-assay potency score (higher = more potent)": -1.11}, {"sequence": "TTCGTCACTGTCCTCATTCTTT", "sensor-assay potency score (higher = more potent)": -0.603}, {"sequence": "TAGGTGAAGTTCACCACTGTAT", "sensor-assay potency score (higher = more potent)": -0.204}, {"sequence": "TTCTCATAAATCTTGTTCGGAT", "sensor-assay potency score (higher = more potent)": -0.905}]}, {"target": "TAF3", "assay": "pooled miR-30 sensor sort-seq; sequence = guide strand", "conditions": "shRNA", "values": [{"sequence": "TTGATTTTAAACTTGTAGGGAT", "sensor-assay potency score (higher = more potent)": 0.554}, {"sequence": "TTTGGGAGTAGTACACTCCGGG", "sensor-assay potency score (higher = more potent)": 0.0818}, {"sequence": "TTTATCTGCTACCACAGCCTTT", "sensor-assay potency score (higher = more potent)": -0.868}, {"sequence": "TTCTTGTTCGCACACTTGGGGC", "sensor-assay potency score (higher = more potent)": -1.41}, {"sequence": "TAAACTTGTAGGGATCTGCCTC", "sensor-assay potency score (higher = more potent)": 0.187}, {"sequence": "TATCTTTATCTTTCTTGCCTTT", "sensor-assay potency score (higher = more potent)": -0.809}, {"sequence": "TTGTCCTTCTTCTTGTTCGCAC", "sensor-assay potency score (higher = more potent)": 0.171}, {"sequence": "AATAACACAACATCTAGCGTGT", "sensor-assay potency score (higher = more potent)": 0.896}, {"sequence": "TAACACAACATCTAGCGTGTCC", "sensor-assay potency score (higher = more potent)": 0.323}]}]}
